Compound activity from PubChem.
This is a sample that favours compounds with a hit; in the whole collection about 8.3% have one here.
HCMV inh – qHTS Assay for inhibitors of the human cytomegalovirus (HCMV). HFF cells, HCMV-luciferase reporter, 72 h; stronger effect = lower value. activity change, negative = inhibition, % at 57.5 µM. 410,000 compounds, 4.5% hits; in the data active = activity change below about -60%; inconclusive = no clear call, values can overlap the other calls; inactive = above about -39%
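Luciferase read-out from HCMV-luciferase-infected HFFs (MOI 1 PFU/cell) 72 h post infection at 37C; compounds added after 16 h cell attachment; activity normalized between buffer-only basal and Salinomycin (10uM) inhibitor controls.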
Marburg entry inh – qHTS for inhibitors of binding or entry into cells for Marburg Virus; 300,000 compounds, 1.8% hits; Marburg virus pseudotyped entry inhibition, cell reporter; AID 540276, 2011; Potency, µM (series often up to 37.8 µM), most hits filed as inhibitors; calls by dose curve; tested in HEK293 cells
FMDV inh – High Throughput Screening for Foot and Mouth Disease Virus Antivirals. 410,000 compounds, 1.2% hits. FMDV antiviral cell-based qHTS. Potency, µM (titrated, usually from 57.9 µM), usual class: inhibitors; calls by dose curve; tested in HEK293T cells; note: read-out not given here; nearly all actives have a fitted effect of over 45% in size
Lassa entry inh – qHTS for Inhibitors of binding or entry into cells for Lassa Virus | Lassa virus pseudotype entry inhibition, cell reporter | Potency, µM (highest dose often 37.9 µM), hits mostly inhibitors | 300,000 compounds, 1.2% hits; calls by dose curve; tested in HEK293 cells; note: nearly all actives have a fitted effect of over 50% in size
HCV inhibitor – qHTS Assay for Inhibitors of Hepatitis C Virus (HCV); Huh7.5.1 HCVcc-Cre infection, luciferase reporter, 44 h; Potency, µM (series often up to 41.8 µM), hits mostly inhibitors; 340,000 compounds, 3.4% hits
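Reporter virus HCVcc-Cre (~0.5 moi) infects cells exposed to compound; seeding density 1,000 cells/well with 4 h settling beforehand. Luminescence, 15 sec read, taken 44 h post-infection following a 15 min RT substrate incubation.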
FBPA Giardia inh – qHTS Assay for Inhibitors of Fructose-1,6-bisphosphate Aldolase from Giardia Lamblia; A8B2U2; purified Giardia FBPA; Potency, µM (titrated, usually from 59.6 µM), most hits filed as inhibitors; 290,000 compounds, 0.71% hits; note: nearly all actives have a fitted effect of over 55% in size
Target sequence (A8B2U2 whole entry, looked up): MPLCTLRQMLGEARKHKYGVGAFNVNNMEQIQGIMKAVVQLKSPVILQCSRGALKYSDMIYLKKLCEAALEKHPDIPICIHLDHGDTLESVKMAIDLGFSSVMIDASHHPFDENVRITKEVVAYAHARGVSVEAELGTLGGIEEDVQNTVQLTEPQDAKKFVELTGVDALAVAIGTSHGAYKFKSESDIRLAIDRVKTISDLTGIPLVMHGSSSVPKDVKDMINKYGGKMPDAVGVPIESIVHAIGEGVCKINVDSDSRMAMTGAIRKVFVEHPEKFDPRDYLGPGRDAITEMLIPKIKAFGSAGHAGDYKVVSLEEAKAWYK
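Giardia FBPA (40 nM reagent) was preincubated 10 min at RT with compound (up to 57.5 uM final), then substrate plus GAPDH/TPI/NAD/arsenate coupling system with diaphorase/resazurin was added; resorufin fluorescence (525/598 nm) was read after 20 min.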
Large screens that a line does not name were inactive; ! = not active in a repeat. Unless noted, calls come from the whole dose curve; as a rule, active = well fitted curve in the direction sought with a large enough effect; inconclusive = small, poorly fitted or top-dose-only effect, or another doubt; inactive = no such curve, though single readings can be large; an effect the other way counts as inactive or inconclusive.

CC[n+]1c(/C=C/c2cc([N+](=O)[O-])ccc2O)ccc2ccccc21	HCMV inh inconclusive, Lassa entry inh inconclusive, HCV inhibitor inconclusive
C/C(N)=C(/C#N)C(=O)CSc1nnc(Nc2c(C)cccc2C)s1	HCMV inh -67!, Marburg entry inh inconclusive
COc1ccc2nc(-c3ccc(N(C)C)cc3)sc2c1	none (no result: HCMV inh, Marburg entry inh, FMDV inh, Lassa entry inh, HCV inhibitor)
Cc1ccc(C)c(N2CCN(C(=O)CCCN3C(=S)NC(C)(C)CC3C)CC2)c1 (centres undefined)	HCMV inh -64, Marburg entry inh inconclusive, FMDV inh 22µM, Lassa entry inh inconclusive, HCV inhibitor 10µM
O=S(=O)(NCCSc1nnnn1-c1ccccc1)c1ccc(F)cc1	HCMV inh -61 (no result: HCV inhibitor, FBPA Giardia inh)
O=C(Nc1ccc(Cl)cc1)N1CCC(c2nc(-c3ccc(F)cc3)no2)CC1	HCMV inh -91, HCV inhibitor inconclusive
COc1cc(CNCCCN2CCOCC2)c(Br)cc1OCC(=O)Nc1ccccc1C	Marburg entry inh inconclusive, HCV inhibitor 1.6µM
CCOC(=O)N1CCN(CC(=O)Nc2c(C(=O)OC)[nH]c3cc(C)ccc23)CC1	FMDV inh inconclusive, HCV inhibitor inconclusive
C=CCNC(=S)/N=c1\sccn1C	Lassa entry inh inconclusive
O=C(N/N=C/C=C/c1ccccc1)c1n[nH]c2c1CCC2	Marburg entry inh inconclusive
CCCC(=O)OC1=CN(Cc2ccccc2)S(=O)(=O)c2ccccc21	none (no result: HCV inhibitor, FBPA Giardia inh)
O=C(c1cccs1)N1CCN(C(=O)c2cccs2)C1=S	HCMV inh inconclusive, Marburg entry inh inconclusive, FMDV inh 35µM, Lassa entry inh inconclusive, HCV inhibitor inconclusive (no result: FBPA Giardia inh)
COc1ccc(C(=O)N2CCN(c3ccc([N+](=O)[O-])c(NCCc4ccc(OC)c(OC)c4)c3)CC2)cc1	HCMV inh -99, Marburg entry inh inconclusive, FMDV inh 8.9µM, Lassa entry inh 4.5µM, HCV inhibitor 1µM
CC(OCC(O)CN(C)Cc1nc2ccccc2c(=O)[nH]1)c1ccc(Cl)cc1 (centres undefined)	HCV inhibitor 10µM, FBPA Giardia inh inconclusive (no result: Marburg entry inh, Lassa entry inh)
CC(=O)c1ccccc1C(=O)NCC1Cc2cccc(-c3cccnc3)c2O1 (centres undefined)	none (no result: HCMV inh, Marburg entry inh, Lassa entry inh, HCV inhibitor, FBPA Giardia inh)
CC(=O)Nc1ccc(N2CCN(c3ccc(C(F)(F)F)cn3)CC2)nc1	Marburg entry inh inconclusive, HCV inhibitor inconclusive
CN1CCN(CC(O)COC(c2ccc(Cl)cc2)c2ccc(Cl)cc2)CC1 (centres undefined)	HCMV inh -80, HCV inhibitor 5µM (no result: Marburg entry inh, Lassa entry inh)
COc1ccc(Nc2ncnc3ccc(Br)cc23)cc1OC	Marburg entry inh inconclusive, HCV inhibitor inconclusive (no result: HCMV inh)
O=C(Nc1nc(-c2ccccc2)cs1)C1CCCN(S(=O)(=O)c2ccccc2)C1 (centres undefined)	HCMV inh inconclusive, Marburg entry inh 8.2µM, FMDV inh 10µM, Lassa entry inh 10µM, HCV inhibitor 5µM
Cc1ccc2c(CNC3CCC(C)CC3)c(C(=O)O)n(Cc3cccc(F)c3)c2c1 (centres undefined)	none (no result: Marburg entry inh, HCV inhibitor, FBPA Giardia inh)
Oc1cccc2c(NC(=S)Nc3ccc(SC(F)F)cc3)cccc12	FMDV inh 13µM, FBPA Giardia inh 1.8µM
C[C@@H]1CC[C@H]2C(=O)O[C@H](COc3ccc(C(C)(C)C)cc3)CN2[C@@H]1c1ccc(Br)cc1	Marburg entry inh inconclusive (no result: HCMV inh, FMDV inh, HCV inhibitor, FBPA Giardia inh)
COc1ccc(NS(=O)(=O)c2cc(C)ccc2NC(=O)c2cc(C)oc2C)cc1	Marburg entry inh inconclusive, Lassa entry inh inconclusive, HCV inhibitor 13µM!
COCC1=C2c3ccccc3[C@H](C[N+](=O)[O-])C(C(=O)OC)(C(=O)OC)C[C@@H]2n2c(=O)n(-c3ccccc3)c(=O)n2C1	none (no result: HCMV inh, Marburg entry inh, FMDV inh, Lassa entry inh, HCV inhibitor)
C[n+]1ccccc1/C=C1\Sc2ccccc2N1CCO	HCMV inh inconclusive, Lassa entry inh inconclusive, HCV inhibitor inconclusive
COc1ccc2sc(-c3ccc(N(C)C)cc3)c(C#CCCO)c2c1	HCV inhibitor 1.4µM (no result: Marburg entry inh, Lassa entry inh, FBPA Giardia inh)
CCOC1=C(NC(=O)C(C)(C)C)CC(OCC)=C(N2CCOCC2)C1	none (no result: HCMV inh, FMDV inh, Lassa entry inh, HCV inhibitor, FBPA Giardia inh)
Cc1nn2c(=O)cc(COC(=O)c3cccs3)nc2s1	Lassa entry inh inconclusive (no result: Marburg entry inh, HCV inhibitor, FBPA Giardia inh)
Cc1ccc(N=Nc2c(N)[nH]n3c(=O)cc(-c4ccccc4)nc23)cc1	HCMV inh -81, Marburg entry inh inconclusive, HCV inhibitor 13µM
COc1ccc(-c2c(C)nn3c(C)cc(C)nc23)cc1	HCV inhibitor 11µM
CSCC[C@H](NC(=O)[C@H](CC(C)C)NC(=O)CNC(=O)[C@H](Cc1ccc(O)cc1)NC(=O)[C@H](Cc1ccccc1)NC(=O)[C@H](CCC(N)=O)NC(=O)[C@H](CCC(N)=O)NC(=O)[C@@H]1CCCN1C(=O)[C@H](CCCCN)NC(=O)[C@@H]1CCCN1C(=O)[C@@H](N)CCCN=C(N)N)C(N)=O	none (no result: HCMV inh, Marburg entry inh, FMDV inh, Lassa entry inh, HCV inhibitor)
CN(C)C=NC(=O)c1cc(C(=O)c2ccc(F)cc2)c[nH]1	none
